Measurements taken from the supplement of paper PMC12645437, “Orthogonal IMiD-Degron Pairs Induce Selective Protein Degradation in Cells” (ACS Chemical Biology, 2025).
In all, about 8,300 sequences were measured (“log2 fold change of degron read counts, EGFP-low vs EGFP+ sorted cells (limma voom), compound-induced degradation”: median about -1.1, highest 2% from about 3.2 on). Shown is part of a subset that was picked to be rich in the highest values.

T1: CRBN, Q96SW2
T1 chain: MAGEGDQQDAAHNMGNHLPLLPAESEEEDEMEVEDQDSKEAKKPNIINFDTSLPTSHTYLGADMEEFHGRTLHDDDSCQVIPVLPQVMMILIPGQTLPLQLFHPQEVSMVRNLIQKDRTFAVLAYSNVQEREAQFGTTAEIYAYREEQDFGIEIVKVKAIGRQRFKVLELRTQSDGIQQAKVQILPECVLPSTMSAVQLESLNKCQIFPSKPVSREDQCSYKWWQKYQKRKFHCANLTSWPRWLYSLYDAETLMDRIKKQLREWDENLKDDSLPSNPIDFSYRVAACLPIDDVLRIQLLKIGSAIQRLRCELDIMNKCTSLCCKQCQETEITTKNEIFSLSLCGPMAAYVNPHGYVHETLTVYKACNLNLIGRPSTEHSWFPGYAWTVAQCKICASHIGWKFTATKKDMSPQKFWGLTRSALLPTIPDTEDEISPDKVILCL

B1: 46F_47Y_49P_50Q_52G_53A_54H_55F_67L_, Q9UKT9 (peptide)
chain: FYCPQCGAHFTQKGNLLRHIKL
B2: 46F_47F_49P_50Q_52G_53A_54E_55F_67L_, Q9UKT9 (peptide)
chain: FFCPQCGAEFTQKGNLLRHIKL
B3: 46F_47M_49P_50Q_52G_53A_54E_55F_67L_, Q9UKT9 (peptide)
chain: FMCPQCGAEFTQKGNLLRHIKL
B4: 46F_47A_49E_50I_52G_53H_54V_55F_67L_, Q9UKT9 (peptide)
chain: FACEICGHVFTQKGNLLRHIKL
B5: 46F_47K_49P_50V_52G_53A_54Y_55F_67L_, Q9UKT9 (peptide)
chain: FKCPVCGAYFTQKGNLLRHIKL
B6: 46F_47D_49D_50V_52G_53A_54D_55F_67L_, Q9UKT9 (peptide)
chain: FDCDVCGADFTQKGNLLRHIKL
B7: 46F_47G_49D_50V_52G_53A_54V_55F_67L_, Q9UKT9 (peptide)
chain: FGCDVCGAVFTQKGNLLRHIKL
B8: 46F_47I_49N_50Q_52G_53A_54D_55F_67L_, Q9UKT9 (peptide)
chain: FICNQCGADFTQKGNLLRHIKL
B9: 46F_47Y_49E_50V_52G_53A_54K_55F_67L_, Q9UKT9 (peptide)
chain: FYCEVCGAKFTQKGNLLRHIKL
B10: 46F_47N_49E_50V_52G_53A_54K_55F_67L_, Q9UKT9 (peptide)
chain: FNCEVCGAKFTQKGNLLRHIKL
B11: 46F_47C_49E_50V_52G_53A_54K_55F_67L_, Q9UKT9 (peptide)
chain: FCCEVCGAKFTQKGNLLRHIKL
B12: 46F_47F_49E_50V_52G_53A_54K_55F_67L_, Q9UKT9 (peptide)
chain: FFCEVCGAKFTQKGNLLRHIKL
B13: 46F_47H_49E_50V_52G_53A_54K_55F_67L_, Q9UKT9 (peptide)
chain: FHCEVCGAKFTQKGNLLRHIKL
B14: 46F_47V_49E_50V_52G_53A_54K_55F_67L_, Q9UKT9 (peptide)
chain: FVCEVCGAKFTQKGNLLRHIKL
B15: 46F_47N_49S_50V_52G_53H_54V_55F_67L_, Q9UKT9 (peptide)
chain: FNCSVCGHVFTQKGNLLRHIKL
B16: 46F_47G_49D_50I_52G_53A_54L_55F_67L_, Q9UKT9 (peptide)
chain: FGCDICGALFTQKGNLLRHIKL
B17: 46F_47E_49P_50I_52G_53R_54E_55F_67L_, Q9UKT9 (peptide)
chain: FECPICGREFTQKGNLLRHIKL
B18: 46F_47F_49D_50V_52G_53A_54M_55F_67L_, Q9UKT9 (peptide)
chain: FFCDVCGAMFTQKGNLLRHIKL
B19: 46L_47C_49P_50I_52G_53F_54E_55C_67L_, Q9UKT9 (peptide)
chain: LCCPICGFECTQKGNLLRHIKL
B20: 46L_47N_49E_50I_52G_53F_54C_55C_67L_, Q9UKT9 (peptide)
chain: LNCEICGFCCTQKGNLLRHIKL
B21: 46L_47A_49E_50I_52G_53F_54C_55C_67L_, Q9UKT9 (peptide)
chain: LACEICGFCCTQKGNLLRHIKL
B22: 46L_47V_49E_50I_52G_53F_54C_55C_67L_, Q9UKT9 (peptide)
chain: LVCEICGFCCTQKGNLLRHIKL
B23: 46L_47W_49E_50I_52G_53F_54C_55C_67L_, Q9UKT9 (peptide)
chain: LWCEICGFCCTQKGNLLRHIKL
B24: 46L_47C_49E_50I_52G_53F_54C_55C_67L_, Q9UKT9 (peptide)
chain: LCCEICGFCCTQKGNLLRHIKL
B25: 46L_47S_49E_50I_52G_53F_54C_55C_67L_, Q9UKT9 (peptide)
chain: LSCEICGFCCTQKGNLLRHIKL
B26: 46L_47F_49E_50I_52G_53F_54C_55C_67L_, Q9UKT9 (peptide)
chain: LFCEICGFCCTQKGNLLRHIKL
B27: 46L_47Y_49E_50I_52G_53F_54C_55C_67L_, Q9UKT9 (peptide)
chain: LYCEICGFCCTQKGNLLRHIKL
B28: 46L_47D_49E_50I_52G_53F_54C_55C_67L_, Q9UKT9 (peptide)
chain: LDCEICGFCCTQKGNLLRHIKL

Molecular target: T1, CRBN, Q96SW2
Test: log2 fold change of degron read counts, EGFP-low vs EGFP+ sorted cells (limma voom), compound-induced degradation; higher = more compound-induced degradation of the degron-EGFP fusion; degrons are variants of IKZF1/3 zinc finger 2; compound dose not given here
Conditions: Jurkat, 18 h
[1] = compound: compound 19 (5-tert-butyl-thalidomide)
[2] = compound: compound 22 (5-morpholino-thalidomide)
[3] = compound: compound 33 (diphenyl IMiD analogue)
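Further: pooled lentiviral library of zinc finger degron-EGFP fusions in mCherry-positive Jurkat cells, FACS-sorted after compound exposure, with degron abundance counted by next-generation sequencing.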

Row | Sequence | log2 fold change of degron read counts [1] | log2 fold change of degron read counts [2] | log2 fold change of degron read counts [3] | log2 fold change of degron read counts (compound: thalidomide)
1 | B1 | 0.451 | 1.45 | 1.13 | -0.932
2 | B2 | -0.388 | -1.02 | -0.943 | -1.93
3 | B3 | -2.82 | -2.55 | 0.714 | -1.49
4 | B4 | -2.8 | -3.22 | -3.16 | -2.72
5 | B5 | -2.09 | -2.57 | -2.35 | -1.29
6 | B6 | -3.06 | -3.05 | -2.88 | -2.92
7 | B7 | -0.0514 | -0.272 | 0.863 | -1.24
8 | B8 | -3.68 | -3.02 | -3.36 | -3.07
9 | B9 | 3.48 | 3.66 | 1.65 | 1.54
10 | B10 | 1.99 | 0.318 | -2.12 | 0.139
11 | B11 | 3.23 | 2.43 | -0.571 | 2.71
12 | B12 | 3.53 | 3.42 | 1.26 | 1.64
13 | B13 | 2.92 | 1.93 | -0.596 | 0.387
14 | B14 | 0.611 | 1.89 | 0.0419 | 2.73
15 | B15 | -2.33 | -2.79 | -2.91 | -2.16
16 | B16 | 0.711 | -0.455 | 0.626 | -1.25
17 | B17 | -3.21 | -2.49 | -0.551 | 0.22
18 | B18 | 1.26 | 0.949 | -0.289 | -2.16
19 | B19 | 0.863 | 1.38 | 1.36 | 2.2
20 | B20 | 0.295 | -0.862 | -1.01 | -0.716
21 | B21 | 2.01 | 0.96 | -0.0283 | -0.106
22 | B22 | 1.06 | 1.69 | 1.86 | 2.44
23 | B23 | 2.9 | 3.31 | 2.14 | 0.752
24 | B24 | 0.944 | 0.646 | 1.13 | 1.21
25 | B25 | 1.68 | 1.58 | 0.957 | 0.73
26 | B26 | 3.37 | 3.39 | 2.01 | 1.32
27 | B27 | 3.35 | 3.28 | 3.07 | 1.36
28 | B28 | -1.71 | -2.74 | -1.75 | -1.36
